Results as given in PubChem BioAssay (NCI).
About 83,000 compounds went through this panel and 20% of them were active in at least one assay; those are over-represented in the sample as a whole.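 Interpretation: 100, growth as untreated; towards 0, rising growth inhibition; 0, no net growth; 0 to -100, cell death. Compounds scoring below 10 were considered active.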 Values without a mark were called inactive. The source made the active and inactive calls.

system: OVCAR-4 ovarian; assay: NCI-60 one-dose screen, 48 h (100 = growth as untreated, 0 = no growth, -100 = all killed); conditions: 10 µM unless noted
Procedure: Growth inhibition of the OVCAR-4 human tumor cell line is measured as a screen for anti-cancer activity. Cells are grown in 96 well plates and exposed to the test compound for 48 hours. Compounds are tested at a single concentration, which is 10^-5 M for most compounds. The reported endpoint is percent growth (GI% or GIPRCNT), where numbers from 0 - 100% represent growth inhibition, and numbers from -100% - 0 represent cell death. For example, a value of 40 represents 60% growth inhibition. A value of 0 means no net growth occurred over the course of the experiment. A value of -40 indicates 40% of cells at the beginning of the experiment died by the end of the experiment. A value of -100 means all cells are dead at the end of the experiment.
NCI-60 Human Tumor Cell Lines Screen was performed using the standard one-dose NCI protocol, which is described in more detail at https://dtp.cancer.gov/discovery_development/nci-60/default.htm.
Compounds with GIPRCNT values below 10 were considered active. Activity score was based on GIPRCNT using the following formula: […]
Score is 0 for GIPRCNT values of 100 or above, 50 for GIPRCNT values of 0, and 100 for GIPRCNT values of -100.

SMILES	growth
COc1ccc(/C(=C\c2ccc3c(c2)OCO3)C(=O)Nc2nc3ccccc3s2)cc1	101%
O=C(Cn1nncc1CN1C(=O)CSC1=O)Nc1ccc(F)cc1	103%
COc1ccc2[nH]c(C(=O)OCc3ccc4c(Br)cc(Br)c(O)c4n3)cc2c1	-44.2% (active)
CCNS(=O)(=O)c1ccc(C)cc1	103%
COc1ccc(NC(=O)c2ccc(C(F)(F)F)nc2Nc2ccc(Cl)cc2C)cc1Cl	24.6%
CC1=C(C(=O)Nc2ccc(F)cc2)C(c2ccc(C)cc2)C2=C(CC(C)(C)CC2=O)N1 (stereo not given)	90.8%
CCCCCCCCCCCCCCCc1cc(O)ccc1[N+](=O)[O-]	87.2%
O=C(/C=C/c1cn(-c2ccccc2)nc1-c1cccc(Nc2ccnc3cc(Cl)ccc23)c1)c1ccc2c(c1)OCO2	143%
CC(=O)c1c(O)c(C)c(O)c2c1OC1=CC(=O)/C(=C(/C)N)C(=O)C12C (stereo not given)	88.1%
CC(C)NC(=O)OCC#CCOC(=O)NC(C)C	121%
COc1ccc(C(=O)c2cc(C)c(OC)c(C)c2)cc1OC(=O)CCl	47.4%
COc1ccc2[nH]c(O)c(/C=c3/ccc4c(c3)N=C(c3ccc(F)cc3)N=4)c2c1	-38.2% (active)
C/C(=N\NC(=S)N1CCCCC1)c1ccccn1	-30.6% (active)
Cc1cc(NC(=O)c2ccc(N)cc2)ccc1N=Nc1ccc2cc(S(=O)(=O)O)cc(S(=O)(=O)O)c2c1	117%
COc1ccc(-c2[nH]nc(N)c2-c2cc(OC)c(OC)c(OC)c2)cc1	64.2%
CC(=O)O[C@H]1[C@H](CC#CC#CC[C@@H]2C[C@]3(C)[C@H]4CC=C5[C@H]6[C@@H](C)[C@H](C)CC[C@]6(C(=O)NCCN(CCN)CCN)CC[C@@]5(C)[C@]4(C)CC[C@H]3C(C)(C)[C@H]2OC(C)=O)C[C@]2(C)[C@H]3CC=C4[C@H]5[C@@H](C)[C@H](C)CC[C@]5(C(=O)NCCN(CCN)CCN)CC[C@@]4(C)[C@]3(C)CC[C@H]2C1(C)C	97.4%
C[C@@H](C[C@H](CC1CC1)c1ccccc1)c1ccc2ccccc2c1	96.1%
NC(=Nc1ccccc1)SCCCSC(N)=Nc1ccccc1	76.8%
Fc1cc(-c2nnc3sc(-c4ccc(Cl)cc4)nn23)c(Cl)cc1Cl	92.5%
CCOC(=O)c1c(NC(=O)c2ccccc2)sc2c(O)c(CN(CC)CC)ccc12	42.8%

SMILES	growth
CCCCCCCCCCCCCC[N+](C)(C)CCCCCCCCCCCCCC	62%
CC(C)N=C1CCCC1C(=S)SSC(=S)C1CCCC1=NC(C)C (stereo not given)	53.8%
CSCCC1NC(=O)C(C(C)=Nc2ccccc2)=C1O (stereo not given)	100%
COc1ccc2[nH]c(C(=O)OCc3ccc4cccc(O)c4n3)cc2c1	-59.2% (active)
COc1c(B(O)O)cccc1-c1nc2ccc3[nH]ncc3c2c2c1CCCC2	74.2%
CCc1ccc(Nc2ncnc3c2cnn3-c2cccc(Br)c2)cc1	105%
COc1cccc(NC(=O)c2c(-c3ccccc3)c(-c3ccccc3)n[nH]c2=O)c1	86%
CC1=C(C(=O)Nc2ccc(F)cc2)C(c2ccccc2)C2=C(CC(C)(C)CC2=O)N1 (stereo not given)	58.7%
NNC(=O)Cc1ccccc1	97.4%
COc1c(B(O)O)cccc1-c1nc2c(F)cc3n[nH]c(C)c3c2c2c1CCCC2	43.7%
COc1ccc(C(=O)C(CN(C)C)c2ccccc2)cc1 (stereo not given)	33.4%
Fc1cnccc1-c1nc2ccc3[nH]ncc3c2c2c1CCCC2	48.9%
O=c1[nH]cnc2nc[nH]c12	94.5%
COc1cc(/C=C/C(=O)c2ccc(NC(=O)CSc3nnc(-c4ccc(Cl)cc4)n3-c3ccccc3)cc2)cc(OC)c1OC	57.2%
COC(=O)C(C)NC1=C(Cl)C(=O)C(NC(C)C(=O)OC)=C(Cl)C1=O (stereo not given)	78.6%
c1ccc2c(c1)cnc1ccccc12	96.3%
COc1cccc(CC(C)=C(c2ccc(OCCCN(C)C)cc2)c2ccc(OCCCN(C)C)cc2)c1	-22.2% (active)
Oc1ccc(Cl)cc1-c1cc(-c2ccccc2Cl)[nH]n1	13.3%
COc1ccc(C2C=C(c3ccc(Cl)cc3)N=C3SC=CN32)cc1 (stereo not given)	97.4%
CCOC(=O)Nc1ccc2nc(-c3cscn3)[nH]c2c1	89.7%
